Screening results (PubChem)
Only some compounds are listed: those with a hit (about 4.6% of all), similar ones and a draw of the others.
tim23-1 inh: growth inhibitors of tim23-1 mutant yeast, primary screen, luminescence, uHTS; S. cerevisiae tim23-1 growth, BacTiter-Glo luminescence, 24 h; inhibition, % at 20 µM; hit rate 1.3% among 330,000; AID 463212, 2010;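 active = growth inhibition of the mutant yeast at or above 50%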;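 also: temperature-sensitive mutant grown at 25 °C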
PfHsp90 set2: growth inhibition of PfHsp90-expressing yeast, primary screen, antimalarial PfHsp90 inhibitor project, S. cerevisiae, BacTiter-Glo luminescence, single point, set 2 | BacTiter-Glo ATP, 48 h; yeast lacking PDR1 and PDR3 efflux regulators | inhibition, % at 9.4 µM | hit rate 0.32% among 310,000 | AID 504621, 2011;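 active = every replicate shows inhibition above about 80%, whatever the replicate mean, limit read from the data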
tim10-1 inh: growth inhibitors of tim10-1 mutant yeast, primary screen, luminescence, uHTS; S. cerevisiae tim10-1 ts strain growth, BacTiter-Glo, 24 h; AID 463190, 2010; inhibition, % at 20 µM; hit rate 2.2% among 330,000;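 active = inhibition of at least 40%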;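 also: mutant grown at 25 °C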
TIM10 inh: growth inhibitors of isogenic TIM10 control yeast, primary screen, counter-screen for tim10-1 yeast inhibitor project, luminescence, uHTS; S. cerevisiae TIM10 strain growth, BacTiter-Glo luminescence, 24 h; inhibition, % at 10 µM; hit rate 1.4% among 330,000;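 active = inhibition of 40% or more at the single tested concentration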;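 also: wild-type TIM10 isogenic control strain grown at permissive 25 °C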
SKKanGAS inh: S. pyogenes SKKanGAS growth inhibitors in kanamycin, primary screen, streptokinase expression inhibitor project, SKKanGAS strain, BacTiter-Glo luminescence; 6 h; AID 1662, 2009; hit rate 1.3% among 300,000; inhibition, % at 7.5 µM;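 active = mean replicate score, as percent of positive control median, at least 50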;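 also: strain carries kanamycin resistance gene driven by streptokinase promoter and grows in 40 µg/ml kanamycin; loss of luminescence reflects streptokinase promoter inhibition or plain growth inhibition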
NALP3 yeast inh: NALP3 inflammasome inhibitors in reconstituted yeast, primary screen, luminescence, uHTS | AID 2825, 2010 | Yeast reconstituted NLRP3/ASC/caspase-1, beta-gal luminescence, 24 h | inhibition, % at 10 µM | hit rate 0.39% among 330,000;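 active = inhibition of 50% or more; inactive = inhibition below 50%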
tim10-1 confirm: growth inhibitors of tim10-1 mutant yeast, confirmation, single concentration, luminescence, S. cerevisiae. inhibition, % at 20 µM. S. cerevisiae tim10-1 ts strain growth, BacTiter-Glo, 24 h. hit rate 56% among 7,400. shares compounds with tim10-1 inh;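 active = inhibition of yeast growth at or above a set limit in either of two repeat tests at 20 µM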;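 also: tim10-1 mutant grown at permissive 25 °C to find synthetic lethal compounds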
Large screens that a line does not name were inactive (follow-up assays come after a bar, where shown).

c1ccc(C(c2ccccc2)c2ccn[nH]2)cc1	tim10-1 inh 44 | tim10-1 confirm inactive
O=C(NC(=S)Nc1ccc(CN2CCOCC2)cc1)c1ccc2c(c1)OCCO2	none
CC(C)N(CCc1ccncc1)C(=S)Nc1cccc(Cl)c1	none
OC(COc1ccccc1)Cn1c2ccccc2c2ccccc21 (stereo not drawn)	tim10-1 inh 42 | tim10-1 confirm 51
O=S(=O)(c1cc(Cl)ccc1Br)N1CCCCC1	tim10-1 inh 43 | tim10-1 confirm 32
O=C1CC(c2ccccc2)CC(O)=C1C=Nc1ccccc1 (stereo not drawn)	none
CCOC(=O)C(=O)C1=C(N2CCOCC2)/C(=C\c2cccc([N+](=O)[O-])c2)CC1	tim10-1 inh 40.9 | tim10-1 confirm inactive
C#CCOCCOCCOCCNc1nc(N2CCN(C(=O)[C@H](CCCCN)n3cc([C@@H](N)CO)nn3)CC2)nc(N2CCN(C(=O)[C@H](Cc3cc4ccccc4[nH]3)n3cc([C@@H](N)CO)nn3)CC2)n1	none (no result: PfHsp90 set2, SKKanGAS inh)
CCOC(=O)c1ccc(CNC(=O)c2cc(COc3ccccc3SC)on2)o1	none
Clc1cccc(C2Nc3cccc4cccc(c34)N2)c1Cl	tim10-1 inh 42 | tim10-1 confirm 58
Cc1cccc(C)c1NC(=O)CSc1nc2[nH]c(=O)cc(O)c2s1	none (no result: SKKanGAS inh)
Cc1ccc(CNC(=O)C2CCCN(c3nc4ccccc4o3)C2)cc1 (stereo not drawn)	none
CC1(C)Cc2c(sc(NC(=O)C(=O)N3CCCC3)c2C(=O)O)CO1	none
O=C(NCc1ccc2c(c1)OCO2)c1nc(S(=O)(=O)Cc2ccccc2)ncc1Cl	tim10-1 inh 55 | tim10-1 confirm inactive
CN1CCN(C(=S)NC(=O)/C=C/c2cccs2)CC1	none
CCCCn1nnc(NC(=O)CC23CC4CC(CC(C4)C2)C3)n1	none
O=CN/C=C/c1cc(O)ccc1O	none (no result: SKKanGAS inh)
CN1CCN(C(=S)NC(=O)/C=C/c2cccc3ccccc23)CC1	tim10-1 inh 51 | tim10-1 confirm inactive
Cn1c(-c2ccc(C=O)s2)nc2c3ccccc3c3ccccc3c21	none (no result: PfHsp90 set2)
Cc1ccc2c(N)c(C(=O)N(c3ccccc3)c3ccccc3)sc2n1	tim10-1 inh 44 | tim10-1 confirm inactive
COCCCNC(=O)CN(c1ccc(OC)cc1)S(=O)(=O)c1ccc(NC(C)=O)cc1	none
COc1ccc(CCC(=O)N2CCCC(Nc3ccccc3)C2)cc1OC (stereo not drawn)	none
Cc1ccc(-c2cc(C(=O)N3CCN(c4ccccc4O)CC3)c3ccccc3n2)o1	none
COc1ccccc1CCCNC(=O)C1CCC(=O)N(CCc2cccc(F)c2)C1 (stereo not drawn)	none
Cc1ccc(NC(=O)CC(C)CC(=O)NCc2ccccc2)cc1Cl (stereo not drawn)	none
O=C(Nc1ccc(Br)cc1)c1cccc2c1C(=O)N(C1CCCCC1)C2	tim10-1 inh 55.0 | tim10-1 confirm inactive
C=CCn1c(C(CC)CC)nc2ccccc21	none (no result: PfHsp90 set2)
Cc1ccc(C2=NN(CCC#N)C(=O)CO2)cc1	none
Cc1cc(NC(=O)c2ccccc2)cc(NC(=O)c2ccccc2)c1C	none
CCc1ccc(CN(C)CC(=O)Nc2ccc(S(=O)(=O)N3CCOCC3)cc2)cc1	none (no result: SKKanGAS inh)
CCSc1ncnc2sc3c(c12)CCC3	none
Cc1ccccc1Nc1nc(-c2cccnc2)nc2ccccc12	tim10-1 inh 43.4 | tim10-1 confirm inactive
COc1ccc(/C=C/C(=O)CC(O)(c2ccccc2)C(F)(F)F)cc1 (stereo not drawn)	tim10-1 inh 47 (no result: PfHsp90 set2) | tim10-1 confirm 36
O=C(NCc1ccco1)c1cccn2c(=O)c3sccc3nc12	tim10-1 inh 40.1 | tim10-1 confirm inactive
COc1ccc2nc(N)sc2c1	none (no result: PfHsp90 set2)
Cc1ccc(-c2csc3ncnc(N4CCN(c5ccccc5O)CC4)c23)cc1	tim10-1 inh 44.2 | tim10-1 confirm inactive
Oc1c(C(Nc2cccc(C(F)(F)F)c2)c2cccnc2)ccc2cccnc12 (stereo not drawn)	SKKanGAS inh inconclusive
CCCN(Cc1ccccc1)C(=S)Nc1cccc(C(F)(F)F)c1	tim10-1 inh 47 | tim10-1 confirm 31
CN(C)c1nc(NCc2ccccc2)nc(N/N=C/c2ccc3c(c2)OCO3)n1	tim10-1 inh 41 | tim10-1 confirm inactive
COC(=O)C1CCN(C(=O)COC(=O)CNC(=O)c2ccc(Cl)cc2Cl)CC1	none (no result: SKKanGAS inh)
COc1ccc(Cl)cc1NC(=O)NN1CCN(C)CC1	none
Cc1c(CCOC(=O)c2ccc(Cl)cc2Cl)sc[n+]1CC(=O)c1ccc(Br)cc1	none (no result: SKKanGAS inh)
CC(=NC1CCCCC1)C1=C(O)c2ccccc2C1=O	tim10-1 inh 41 | tim10-1 confirm inactive
C=CCNC(=S)N/N=C/c1ccc(-c2cc(Cl)ccc2Cl)o1	none
CC(C)Oc1ccc(Cl)cc1Nc1nc(NCCO)nc(N2CCCC2)n1	tim10-1 inh 41 | tim10-1 confirm inactive
Cc1ccccc1NC(=O)CN1C(=O)c2ccccc2C1=O	none
N#CC1(c2ccccc2)CCC(=O)N1c1ccccc1 (stereo not drawn)	none
C/C(=N/Nc1nc(C)cc(-c2ccccc2)n1)c1ccco1	tim10-1 inh 41 | tim10-1 confirm inactive
Cc1ccc(S(=O)(=O)N2CCCCC2)cc1NS(=O)(=O)c1ccccc1F	none (no result: SKKanGAS inh)
COc1ccc2cc(C(=O)N/N=C/c3cc(OC)c(OC)c(OC)c3)[nH]c2c1	tim10-1 inh 40 | tim10-1 confirm inactive
COC(=O)Cc1cc(=O)oc2cc(O)ccc12	none
Cc1ccc(SCCN2CCC(C(C)(C)C)CCC2=O)cc1 (stereo not drawn)	tim10-1 inh 45 | tim10-1 confirm inactive
Cc1ccc(CSc2nnc(-c3cccs3)n2C)cc1	none
CCc1cc2c(=O)nc3n(c2s1)Cc1ccccc1/C3=C(/O)c1ccc(F)cc1	tim10-1 inh 44 | tim10-1 confirm 35
Cc1ccc(C)c(N2CCN(C(=O)c3ccc4nc(-c5ccco5)c(-c5ccco5)nc4c3)CC2)c1	tim10-1 inh 43.7 (no result: PfHsp90 set2) | tim10-1 confirm 37.0
CC(C)(C)NC(=S)N/N=C\c1ccc(-c2ccc([N+](=O)[O-])cc2)o1	tim10-1 inh 40.4 (no result: PfHsp90 set2) | tim10-1 confirm 32.8
COc1ccc(C)cc1NC(=O)c1ccc2c(=O)n3c(nc2c1)CCCCC3	tim10-1 inh 40.5 | tim10-1 confirm inactive
Cc1cccc(C)c1NC(=O)C1C2C=CC(C2)C1C(=O)NCc1ccccn1 (stereo not drawn)	none (no result: PfHsp90 set2)
O=C(O)c1cccc2c1-c1ccc(Cl)cc1C2=O	none (no result: tim23-1 inh, tim10-1 inh, TIM10 inh, SKKanGAS inh, NALP3 yeast inh)
